Assay results published in PubChem BioAssay (NCATS).
Inconclusive results are not listed. The source made the active and inactive calls. Calls follow the shape of the dose curve; as a rule, active = well fitted inhibition curve with a large enough effect; inconclusive = small, poorly fitted or top-dose-only effect; inactive = flat fitted curve, though single readings scatter.

biological target: Glutathione peroxidase 1 (Homo sapiens) (UniProt P07203); assay: Primary qHTS Assay for Inhibitors of Recombinant Selenoprotein Glutathione Peroxidase 1 (GPX1) (AID 1845191); settings: recombinant GPX1, GR-coupled NADPH fluorescence, 15 min; series mostly up to 48.8 µM; activity, negative = inhibition: at the top concentration; also: nearly all actives have a fitted effect of over 65% in size
Sequence (P07203 whole entry, looked up): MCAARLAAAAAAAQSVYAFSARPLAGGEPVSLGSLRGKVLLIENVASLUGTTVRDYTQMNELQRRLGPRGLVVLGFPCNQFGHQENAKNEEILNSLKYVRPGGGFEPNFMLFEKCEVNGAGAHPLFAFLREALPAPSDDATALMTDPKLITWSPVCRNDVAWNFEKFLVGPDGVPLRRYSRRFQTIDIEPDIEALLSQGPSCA
Summary of the method: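 GR-coupled readout: NADPH consumption tracked by fluorescence, ex 340/em 450 nm, at t=0 and after 15 min at RT. Final mix 10 nM GPX1, 1 mM GSH, 0.5 mM CHP, 0.5 mM NADPH, 100 nM GR, 0.01% BSA, following 30 min enzyme–compound preincubation.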
% is scaled to controls: 0 for no effect and ±100 for the full control effect.

Row | SMILES | activity, negative = inhibition | outcome
1 | COc1ccccc1Oc1ccc(N(Cc2cccnc2)S(=O)(=O)CC(F)(F)F)cc1 | -13.6% (inactive) | 
2 | C=CC(C)(O)CC/C=C(\C)C(=O)OC1C(O)C(CO)OC(OC(=O)C23CCC(C)(C)CC2C2=CCC4C5(C)CCC(OC6OC(COC7OCC(OC(C)=O)C(O)C7OC7OC(COC(C)=O)C(O)C(O)C7O)C(O)C(O)C6O)C(C)(C)C5CCC4(C)C2(C)C(O)C3O)C1OC1OCC(OC2OCC(O)C(OC3OCC(O)C(O)C3O)C2O)C(O)C1O (centres undefined) |  | inactive [at 9.52 µM]
3 | O=C(CO)[C@@H](O)[C@H](O[C@@H]1O[C@H](CO)[C@H](O)[C@H](O)[C@H]1O)[C@H](O)CO |  | inactive
4 | C/C1=C\CCC(C)CCO[C@@H]2O[C@H](CO[C@@H]3OC[C@H](O)[C@H](O)[C@H]3OC1=O)[C@@H](O)[C@H](O)[C@H]2O (some centres undefined) | -17.5% [at 27.7 µM] (inactive) | 
5 | Cc1csc(NC(=O)c2ccc(COc3cccc(Cl)c3)o2)n1 | -11.1% (inactive) | 
6 | COC(=O)C[C@H]1C(C)(C)[C@H](OC(C)=O)C2CC3=C4CC(=O)O[C@@H](c5ccoc5)[C@]4(C)CCC3[C@@]1(C)C2=O (some centres undefined) | -24.8% [at 27.7 µM] (inactive) | 
7 | CC(=O)O[C@]1(C(C)=O)CC[C@H]2[C@@H]3C[C@H](C)C4=CC(=O)C=C[C@]4(C)[C@@]3(F)[C@@H](O)C[C@@]21C |  | inactive
8 | CCCC1(c2ccccc2)NC(=O)N(CC(=O)N(C)Cc2c(F)cccc2Cl)C1=O (centres undefined) | -31.8% (inactive) | 
9 | C=CC(C)(O)CC[C@H]1C(=C)CCC2[C@](C)(C(=O)O)CCC[C@@]21C (some centres undefined) |  | inactive [at 27.7 µM]
10 | C=CC(C)(O)C(O)CC1C(C)(O)C(O)C(O)C2C(C)(C)CCCC21C (centres undefined) |  | inactive [at 27.7 µM]
11 | C[C@@H]1C[C@@H](O)[C@@]23CO[C@@H](O)[C@@H]2CCC[C@@H]3[C@@]12C[C@@H](c1ccoc1)OC2=O | -3.4% [at 27.7 µM] (inactive) | 
12 | OC[C@H]1O[C@@H](OC(CCCCc2ccc(O)cc2)CCc2ccc(O)cc2)[C@H](O)[C@@H](O)[C@@H]1O (some centres undefined) | 2.45% [at 27.7 µM] (inactive) | 
13 | Cc1cc(Nc2ncc3cc(-c4c(Cl)cccc4Cl)c(=O)n(C)c3n2)ccc1F | -11% (inactive) | 
14 | CC1(C(=O)O)CCCC2(C)C3=CCC4CC3(CCC12)CC4CO (centres undefined) | -6.66% [at 27.7 µM] (inactive) | 
15 | C[C@H](O)[C@H](O)/C=C/c1cccc(O)c1CO | -12.2% (inactive) | 
16 | CC1(C)C2CC=C(COC3OC(COC4OCC(O)(CO)C4O)C(O)C(O)C3O)C1C2 (centres undefined) | 0.232% [at 27.7 µM] (inactive) | 
17 | C=CC(C)(C)C12C=C(OC)C(=O)N3C(C(C)C)C(=O)NC31N(OC)c1ccccc12 (centres undefined) | -13% [at 27.7 µM] (inactive) | 
18 | [N-]=[N+]=N[C@]1(CO)O[C@@H](n2ccc(=O)[nH]c2=O)[C@@H](O)[C@@H]1O |  | inactive
19 | COC(=O)C[C@H]1C(C)(C)[C@H](OC(=O)C(C)C)[C@@]2(O)C(=O)[C@]1(C)C1CC[C@]3(C)C(CC(=O)O[C@H]3c3ccoc3)[C@]13O[C@@H]32 (some centres undefined) |  | inactive [at 15.3 µM]
20 | CC(C)[C@H]1CC[C@@]2(O)COC(=O)[C@H]2[C@@H]1/C=C(\CO)C(=O)O | -10.8% (inactive) | 
21 | CS(=O)(=O)N(CC(=O)NCC1CC1)c1cc(C(F)(F)F)ccc1Cl | 1.76% (inactive) | 
22 | CC(=O)O[C@@H]1[C@@H](OC(=O)/C=C/c2ccccc2)[C@@H](OC(C)=O)[C@H](O[C@H]2[C@@H]3C=CO[C@@H](O[C@@H]4O[C@H](CO)[C@@H](O)[C@H](O)[C@H]4O)[C@@H]3[C@@]3(CO)O[C@@H]23)O[C@H]1C | 0.478% [at 15.3 µM] (inactive) | 
23 | CC1(C)[C@@H](O)CC[C@]2(C)[C@H]3CC=C4[C@@H]5C[C@](C)(C(=O)O)CC[C@]5(C)CC[C@@]4(C)[C@]3(C)CC[C@@H]12 | -26.6% (inactive) | 
24 | NCc1ccc(Nc2ncc(F)c(Nc3ccccc3)n2)cc1 | -0.0813% (inactive) | 
25 | CC(=O)O[C@@H]1[C@@H](O)[C@H](C)O[C@@H](O[C@H]2[C@@H]3C=CO[C@@H](O[C@@H]4O[C@H](CO)[C@@H](O)[C@H](O)[C@H]4O)[C@@H]3[C@@]3(CO)O[C@@H]23)[C@@H]1OC(=O)/C=C/c1ccccc1 | -9.7% [at 15.3 µM] (inactive) | 
26 | COc1c(C)c(OCC(O)C(C)(C)O)cc2c1COC2=O (centres undefined) |  | inactive
27 | C[C@@H]1O[C@@H](O[C@H]2[C@H](O[C@H]3[C@H](O[C@H]4CC[C@@]5(C)C(CC[C@]6(C)C5CC=C5[C@@H]7CC(C)(C)C[C@@H](O)[C@]7(C)CC[C@]56C)[C@@]4(C)CO)O[C@H](C(=O)O)[C@@H](O)[C@@H]3O)OC[C@H](O)[C@@H]2O)[C@H](O)[C@H](O)[C@H]1O (some centres undefined) |  | inactive [at 15.3 µM]
28 | CCOc1ccc(S(=O)(=O)n2c(C)nc3ccccc32)cc1 | -1.02% [at 27.7 µM] (inactive) | 
29 | Cc1ccc(NC(=O)C(=O)NC2CC(C)(C)NC(C)(C)C2)cc1 | -14.8% (inactive) | 
